High-throughput results: PubChem BioAssay, several laboratories
Compounds with a hit are over-represented: about 3.5% of the library has one in this group of screens.
LEDGF integ inh: blocks HIV-1 LEDGF/p75-dependent DNA integration. TR-FRET IN-LEDGF/p75 DNA integration, Eu/Cy5. inhibition, % at 3.7 µM. hit rate 0.64% among 370,000. AID 743269;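 active means inhibition above the screen-wide mean plus 3 SD, cut at about 13% in these data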;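 further: signal is the Cy5 over europium emission ratio at 671 and 618 nm; 0% = plate median of compound wells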
MBD2 DNA inh: inhibitors of human MBD2 binding to methylated oligonucleotide | Q9UBB5 | TR-FRET | inhibition, % at 4.4 µM | hit rate 0.31% among 370,000 | AID 686964; in the data active means inhibition above about 13%
PG9 Ab binder: binds the HIV-1 gp120 antibody PG9. inhibition, % at 6.7 µM. AID 624416. TR-FRET gp120-PG9 antibody binding. hit rate 0.43% among 360,000; in the data active means inhibition above about 8.5%
rCAG RNA binder: binds r(CAG) RNA repeats; AID 651821; inhibition, % at 3 µM; hit rate 1.3% among 370,000; r(CAG) RNA repeat, TO-PRO-1 dye displacement fluorescence;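 active means inhibition above the plate cutoff, the mean of all test compounds on that plate plus 3 SD, cut at about 35% in these data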;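 further: 0% = DMSO alone and 100% = 100 µM mitoxantrone as full dye displacement; higher means more dye released from RNA so lower well fluorescence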
DNMT1 inh: inhibitors of human DNMT1. hit rate 0.83% among 360,000. inhibition (reported as % activation of signal), % at 10 µM. AID 588458. DNMT1 molecular beacon, Hinp1I cleavage, fluorescence; in the data active means inhibition above about 50%
Target sequence (P26358 504-1616 limits assumed): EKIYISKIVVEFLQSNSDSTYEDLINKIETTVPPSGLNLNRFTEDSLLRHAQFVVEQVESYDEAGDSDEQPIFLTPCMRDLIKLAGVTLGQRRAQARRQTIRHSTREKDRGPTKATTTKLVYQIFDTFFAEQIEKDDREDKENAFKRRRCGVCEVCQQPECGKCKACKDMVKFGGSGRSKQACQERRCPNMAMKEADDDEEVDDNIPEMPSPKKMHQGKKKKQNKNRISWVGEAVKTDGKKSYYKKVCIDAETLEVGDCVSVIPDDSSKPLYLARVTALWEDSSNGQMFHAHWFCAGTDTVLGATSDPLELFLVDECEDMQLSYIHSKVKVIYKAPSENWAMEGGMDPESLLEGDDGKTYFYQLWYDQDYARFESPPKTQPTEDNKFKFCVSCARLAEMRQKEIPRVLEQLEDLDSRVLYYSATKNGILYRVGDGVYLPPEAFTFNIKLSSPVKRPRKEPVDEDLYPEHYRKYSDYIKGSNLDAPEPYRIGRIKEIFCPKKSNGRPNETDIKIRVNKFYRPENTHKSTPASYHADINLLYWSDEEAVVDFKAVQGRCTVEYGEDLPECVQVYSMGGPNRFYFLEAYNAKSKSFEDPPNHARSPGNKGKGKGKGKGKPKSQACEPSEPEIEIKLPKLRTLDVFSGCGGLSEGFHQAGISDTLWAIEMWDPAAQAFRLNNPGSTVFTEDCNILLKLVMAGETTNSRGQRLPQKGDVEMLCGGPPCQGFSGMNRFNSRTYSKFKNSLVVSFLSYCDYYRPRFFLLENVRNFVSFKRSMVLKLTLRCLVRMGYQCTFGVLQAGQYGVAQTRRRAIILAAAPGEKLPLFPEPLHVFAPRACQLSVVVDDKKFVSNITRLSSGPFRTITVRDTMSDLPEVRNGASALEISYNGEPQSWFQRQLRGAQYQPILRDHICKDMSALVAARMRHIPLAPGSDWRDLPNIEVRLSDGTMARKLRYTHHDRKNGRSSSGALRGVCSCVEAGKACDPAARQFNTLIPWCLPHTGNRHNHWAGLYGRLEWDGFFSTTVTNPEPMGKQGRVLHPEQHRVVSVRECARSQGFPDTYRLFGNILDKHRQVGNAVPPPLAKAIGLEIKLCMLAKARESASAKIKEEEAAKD
UHRF1 MBD2 ctr: blocks human UHRF1 binding to methylated DNA; Q96T88; inhibition, % at 4.4 µM; UHRF1 binding to methylated oligo, TR-FRET; hit rate 0.75% among 370,000; AID 687016;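 further: UHRF1 SRA domain binding a hemimethylated CpG hairpin DNA probe; 0% = median of test compound wells and 100% = reference inhibitor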
UHRF1 ctr MBD2: counter-screen for MBD2 inhibitors: human UHRF1 methylated DNA binding inhibitors. shares compounds with MBD2 DNA inh. UHRF1 binding to methylated oligonucleotide, TR-FRET. inhibition, % at 4.4 µM. hit rate 25% among 1,000;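 further: UHRF1 SRA domain binding a labeled hemimethylated CpG hairpin DNA; 0% = vehicle only and 100% = reference inhibitor with vehicle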
MBD2 DBD conf: confirmation of human MBD2-DBD methylated oligonucleotide binding inhibitors; hit rate 26% among 1,000; shares compounds with MBD2 DNA inh; inhibition, % at 4.4 µM; TR-FRET MBD2-DBD binding to methylated oligonucleotide; in the data active means inhibition above about 14%
* marks the source's active call; other numbers are inactive results; · = no result shown. Unless noted, no stated cut-off is given here; in the data, active means inhibition above about 21%; inactive means the rest.

SMILES	LEDGF integ inh	MBD2 DNA inh	PG9 Ab binder	rCAG RNA binder	DNMT1 inh	UHRF1 MBD2 ctr	UHRF1 ctr MBD2	MBD2 DBD conf
Clc1cccc(Cl)c1CSc1nnc2ccccn12	-1.4	-1.1	0.3	-3.8	3.6	5.4	·	·
CCN(CC)C(=O)c1ccc2sc([C@H]3C[C@H](O)[C@@H](CO)O3)nc2c1	-5.5	21.1*	-0.2	2.2	1.0	2.9	4.8	2.2
O=C(CSc1nnc(-c2cccnc2)n1Cc1ccco1)Nc1ccc(F)cc1Cl	-1.9	3.1	·	5.8	·	-0.2	·	·
O=C(C(=O)N1CCN(S(=O)(=O)c2cccc3ccccc23)CC1)c1cccc(C(F)(F)F)c1	0.1	2.4	-2.5	4.9	·	2.8	·	·
CC(=O)C1=C(O)C(=O)N(c2ccc(O)cc2)C1c1ccccc1 (configuration not stated)	-7.6	22.4*	-0.8	1.8	-1.8	-2.0	6.2	0.9
O=[N+]([O-])c1ccc(S(=O)(=O)Nc2ccccn2)cc1	-1.0	-0.6	1.1	8.2	-0.7	-0.8	·	·
O=c1c2ccccc2n(Cc2ccno2)n1[C@@H](Cc1ccccc1)Cn1cc(C2CCCC2)nn1	4.1	8.0	·	6.0	·	2.9	·	·
COc1cc(C(O)c2nc(-c3ccccc3)cs2)ccc1F (configuration not stated)	3.1	13.9*	1.1	-0.9	-3.5	-2.3	1.4	3.5
N#CC1(NC(=O)COC(=O)C2=COCCO2)CCCCC1	2.1	0.1	-1.4	2.3	0.5	-1.5	·	·
Cc1[nH][nH]c(=O)c1C(c1cc(Br)ccc1O)c1c(C)[nH][nH]c1=O	-1.9	53.4*	-2.9	-1.2	-8.9	-7.5	1.9	0.5
Cc1cc(OCC(=O)Nc2nnc(C3CC3)s2)ccc1C(C)C	-3.5	1.6	-0.8	0.1	30.3	0.2	·	·
CC(=O)Nc1ccc(C(=O)COC(=O)c2cccs2)c(F)c1	-3.4	2.6	1.2	1.8	-1.6	1.6	·	·
Cc1ccc(C(=O)OCc2nc3ccsc3c(=O)[nH]2)o1	-3.2	0.1	2.0	-2.8	5.8	0.2	·	·
Cc1ccc(C(=O)CC(C(=O)O)n2cncn2)cc1 (configuration not stated)	2.1	41.0*	0.9	0.3	-1.0	3.4	5.2	1.2
CC(OC(=O)CCCN=C1NS(=O)(=O)c2ccccc21)C(=O)c1ccccc1 (configuration not stated)	8.6	-6.9	-2.9	0.0	-1.6	-2.5	·	·
CCOC(=O)[C@]12CCCC=C1N(Cc1ccco1)C(=O)[C@H](CC(=O)NCc1cccc3ccccc13)C2	-0.5	-6.5	0.0	3.2	·	-1.8	·	·
Cc1cccc(N2C(=O)CC(Sc3nc(C)c4c(n3)CCCC4)C2=O)c1 (configuration not stated)	0.2	13.6*	-0.4	-0.8	5.5	0.7	4.0	5.1
NS(=O)(=O)c1ccc(NC(CNS(=O)(=O)c2ccccc2)c2ccccc2)cc1 (configuration not stated)	2.0	13.8*	1.4	7.5	-2.3	18.6	3.0	1.3
CCOc1ccc(Oc2c(Cl)cnn(Cc3cccc4ccccc34)c2=O)cc1	-1.0	4.5	·	3.4	·	2.0	·	·
Cc1cc2[nH]c3c4ccccc4nc(C)c3c2cc1C	-0.8	17.0*	-0.4	25.2	10.3	6.4	18.9	32.9*
COC(=O)[C@@]1(C(C)C)N=C(c2cc(OC)c(OC)c(OC)c2)[C@]2(O1)C(=O)N(Cc1cn(Cc3ccccc3)nn1)c1ccc(F)cc12	-2.7	13.8*	·	9.2	·	16.2	11.8	6.0
O=C1CC(c2ccc(S(=O)(=O)N3CCN(c4ccccc4)CC3)cc2)CN1 (configuration not stated)	1.6	32.5*	-0.2	-1.5	0.8	-0.3	6.4	0.8
C[C@@H]1CN([C@@H](C)CO)C(=O)c2cc(Br)cnc2O[C@H]1CN(C)C(=O)Nc1ccc2c(c1)OCO2	4.1	1.0	-2.2	3.8	1.9	-1.0	·	·
O=C(CSCc1ccccc1)Nc1ccc(F)c(F)c1	-1.1	16.2*	-0.4	3.8	-5.5	-0.4	8.4	4.7
COC(=O)C[C@H]1CC[C@H]2[C@H](COc3ccc(NS(=O)(=O)c4cccc(OC)c4)cc3C(=O)N2C)O1	0.0	-3.3	·	2.8	·	-0.6	·	·
COc1ccc(-c2oc3ncnc(NCCCN(C)C)c3c2-c2ccc(OC)cc2)cc1	2.1	15.1*	1.0	14.0	0.6	5.0	14.2	10.4
O=C(NCCc1c[nH]c2ccccc12)c1ccc(Br)o1	1.4	16.2*	1.4	0.4	-2.0	20.9*	8.0	4.9
CCOC(=O)[C@]12CCCC=C1N(Cc1ccc(OC)cc1)C(=O)[C@@H]2CC(=O)N1CCN(C(=O)c2ccco2)CC1	1.8	3.3	·	3.7	·	0.3	·	·
